Experimental data taken from PubChem BioAssay (NCI).
Compounds without any hit were thinned out: in the full panel of roughly 79,000, 15% have a hit. A number with no mark means an inactive call. Activity calls are given as the source filed them. No stated cut-off is given here; in the data, active means growth inhibition above about 70%; inactive means the rest.

Assay: NCI Yeast Anticancer Drug Screen. Data for the sgs1 mgt1 strain (AID 161);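 further: 0% = growth of cultures given vehicle only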
Details: S. cerevisiae sgs1 mgt1 strain, at 50.0 µM, hits give high values
In short: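 Compounds are added to genetically altered yeast, and growth is compared with cultures given vehicle alone to give percent inhibition.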

SMILES	growth inhibition
Cc1cc(NCCCCCCCNc2cc(C)nc3cc(N)ccc23)c2ccc(N)cc2n1	86% (active)
C[C@]12CC[C@H]3[C@@H](CCC4=CC(=O)CC[C@@]43C)[C@@H]1CC[C@@H]2C(=O)C=O	71% (active)
COc1cc2c[n+](C)c3c4cc(OC)c(OCc5ccccc5)cc4c(OCc4ccccc4)cc3c2cc1OC	51.1%
Nc1ncnc2c1c(-c1ccc(Cl)cc1)cn2-c1ccccc1	85.2% (active)
Cc1c[nH]c2nc(C)n(-c3ccccc3)c(=N)c12	2.5%
COc1ccc(Cc2ccc3c(C)cc(Cl)nc3c2)cc1	87% (active)
COC(=O)c1ccc(NCc2c(O)ccc(O)c2Br)cc1Cl	89.1% (active)
CC1=CC(=O)c2c(O)c3c(c(O)c2C1=O)C1C(O)C(C3=O)C23C(=O)c4c(O)c(C)cc(O)c4C(O)=C2C(=O)CC(O)C13 (stereo unspecified)	92.7% (active)
CC(C)(O)[C@H](CCO)O[Si](c1ccccc1)(c1ccccc1)C(C)(C)C	98.2% (active)
COC(=O)/C(C#N)=C(/SC)N(C)C	-10.3%
N#CC(C(=O)CCCC(=O)Nc1ccc(Cl)cc1)c1ccccc1Cl (stereo unspecified)	99% (active)
FC(F)(F)c1cccc(Nc2ccc3cnc4ccccc4c3c2)c1	96.6% (active)
CN1C(/C=C/c2ccc(O)c3ncccc23)CCC2CCCC(O)C21 (stereo unspecified)	92.2% (active)
N#CC1(C#N)C(C#N)(C#N)C12CCCC2	74% (active)
O=C1C(Cl)=C(Cl)C(=O)C2=C1CC(Cl)C(Cl)C2 (stereo unspecified)	99.5% (active)
N#CC(/C=C/c1ccccc1)(NO)Nc1cccc(Cl)c1 (stereo unspecified)	99.1% (active)
